Data: PubChem BioAssay AID1159580 (chemical genetic matrix, 2015)
In all, about 5,500 compounds went through this assay and about 2,000 (36%) were called active. Not shown: some 18% with an inconclusive outcome. No stated cut-off is given here; in the data, active means normalized growth mostly below about 0.91 (no sharp cut-off); inconclusive means no clear call, values can overlap the other calls; inactive means mostly above about 0.92. The list shows a part of the results.

Experiment: chemical genetic growth profiling, strain panel (AID 1159580);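 further: tested at 20 µM; growth read once vehicle control cultures reached saturation at 30 °C; 1 = growth at the plate median or of vehicle wells; lower values mean less growth of the strain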
Settings: growth OD

Measured: normalized growth

COC(=O)CCCCCCCC(=O)Nc1ccc(Cl)cc1
inactive: S. cerevisiae deletion strains, locus YAL013W, strain DEP1, hits give low values 0.999 | S. cerevisiae deletion strains, locus YBR229C, strain ROT2, hits give low values 0.997 | S. cerevisiae deletion strains, locus YCL061C, strain MRC1, hits give low values 0.998 | S. cerevisiae deletion strains, locus YDL101C, strain DUN1, hits give low values 0.984 | S. cerevisiae deletion strains, locus YDR150W, strain NUM1, hits give low values 0.896 | S. cerevisiae deletion strains, locus YEL061C, strain CIN8, hits give low values 1 | S. cerevisiae deletion strains, locus YGR078C, strain PAC10, hits give low values 0.997 | S. cerevisiae deletion strains, locus YGR229C, strain SMI1, hits give low values 1.03 | S. cerevisiae deletion strains, locus YHR030C, strain SLT2, hits give low values 0.999 | S. cerevisiae deletion strains, locus YHR087W, strain rtc3, hits give low values 0.983 | S. cerevisiae deletion strains, locus YJR043C, strain POL32, hits give low values 1.01 | S. cerevisiae deletion strains, locus YJR075W, strain HOC1, hits give low values 0.985 | S. cerevisiae deletion strains, locus YLR039C, strain RIC1, hits give low values 1.01 | S. cerevisiae deletion strains, locus YLR058C, strain SHM2 (second series), hits give low values 1.01 | S. cerevisiae deletion strains, locus YLR085C, strain ARP6, hits give low values 1.01 | S. cerevisiae deletion strains, locus YLR262C, strain YPT6, hits give low values 1.02 | S. cerevisiae deletion strains, locus YML094W, strain GIM5, hits give low values 0.975 | S. cerevisiae deletion strains, locus YMR219W, strain ESC1, hits give low values 1.01 | S. cerevisiae deletion strains, locus YMR263W, strain SAP30, hits give low values 1.01 | S. cerevisiae deletion strains, locus YMR307W, strain GAS1, hits give low values 1.06 | S. cerevisiae deletion strains, locus YNL128W, strain TEP1, hits give low values 1.02 | S. cerevisiae deletion strains, locus YNL153C, strain GIM3, hits give low values 0.997 | S. cerevisiae deletion strains, locus YNL298W, strain CLA4 (second series), hits give low values 1.01 | S. cerevisiae deletion strains, locus YNL322C, strain KRE1, hits give low values 1 | S. cerevisiae deletion strains, locus YNR030W, strain Alg12, hits give low values 0.997 | S. cerevisiae deletion strains, locus YPL055C, strain LGE1, hits give low values 0.929 | S. cerevisiae deletion strains, locus YPL241C, strain CIN2, hits give low values 0.991 | S. cerevisiae deletion strains, locus YPR135W, strain CTF4, hits give low values 0.955 | S. cerevisiae strains, strain wild type, hits give low values 1.02
